According to PubChem BioAssay AID1159580 (chemical genetic matrix, 2015):
Several values for one entry are separate records, joined by “and”; a condition that tells them apart may be missing. Identical values can stand only once. The whole screen tested about 5,500 compounds, of which about 2,000 (36%) were called active. Roughly 18% stayed inconclusive and do not appear here. Rule as the data show it: active = normalized growth mostly below about 0.91 (no sharp cut-off); inconclusive = no clear call, values can overlap the other calls; inactive = mostly above about 0.92. This is one part of the list.

Assay: chemical genetic growth profiling, strain panel (AID 1159580);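 also: tested at 20 µM; growth read once vehicle control cultures reached saturation at 30 °C; 1 = growth at the plate median or of vehicle wells; lower values mean less growth of the strain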
Conditions: S. cerevisiae deletion strains, growth OD

Measured: normalized growth

COc1ccc2[nH]cc(CCNC(C)=O)c2c1
inactive: locus YAL013W, strain DEP1, hits give low values 1.01 | locus YAL021C, strain ccr4, hits give low values 0.977 | locus YAL026C, strain drs2, hits give low values 0.983 | locus YAL030W, strain snc1, hits give low values 0.984 | locus YAL040C, strain CLN3, hits give low values 0.996 | locus YBL061C, strain skt5, hits give low values 0.969 | locus YBR009C, strain hhf1, hits give low values 0.983 | locus YBR021W, strain FUR4, hits give low values 1.01 | locus YBR023C, strain chs3, hits give low values 0.979 | locus YBR171W, strain sec66, hits give low values 0.966 | locus YBR229C, strain ROT2, hits give low values 1.02 | locus YBR231C, strain swc5, hits give low values 0.971 | locus YBR279W, strain paf1, hits give low values 0.978 | locus YCL011C, strain gbp2, hits give low values 0.979 | locus YCL016C, strain dcc1, hits give low values 0.972 | locus YCL029C, strain bik1, hits give low values 1.02 | locus YCL061C, strain MRC1 (second series), hits give low values 1.01 | locus YCL061C, strain MRC1, hits give low values 0.984 | locus YCL069W, strain vba3, hits give low values 0.977 | locus YCR088W, strain abp1, hits give low values 0.968 | locus YDL005C, strain med2, hits give low values 0.959 | locus YDL035C, strain GPR1, hits give low values 1.01 | locus YDL040C, strain nat1, hits give low values 0.971 | locus YDL074C, strain BRE1, hits give low values 1.02 | locus YDL101C, strain DUN1, hits give low values 1.01 | locus YDL134C, strain PPH21, hits give low values 1.01 | locus YDL185W, strain tfp1, hits give low values 1.03 | locus YDL192W, strain arf1, hits give low values 1.03 | locus YDR001C, strain nth1, hits give low values 0.973 | locus YDR069C, strain doa4, hits give low values 0.958 | locus YDR101C, strain arx1, hits give low values 1.02 | locus YDR137W, strain rgp1, hits give low values 0.992 | locus YDR150W, strain NUM1, hits give low values 1 and 1.01 | locus YDR159W, strain sac3, hits give low values 0.943 | locus YDR162C, strain NBP2, hits give low values 1.02 | locus YDR195W, strain ref2 0.959 | locus YDR297W, strain sur2, hits give low values 0.967 | locus YDR318W, strain mcm21, hits give low values 1.02 | locus YDR334W, strain swr1, hits give low values 0.969 | locus YDR335W, strain msn5, hits give low values 0.977 | locus YDR363W, strain ESC2, hits give low values 0.996 | locus YDR388W, hits give low values 1.02 | locus YDR392W, strain spt3, hits give low values 0.958 | locus YDR502C, strain sam2, hits give low values 1.03 | locus YEL003W, strain gim4, hits give low values 0.974 | locus YEL037C, strain rad23, hits give low values 0.966 | locus YEL061C, strain CIN8 (second series), hits give low values 0.972 | locus YEL061C, strain CIN8, hits give low values 1 | locus YER002W, strain NOP16, hits give low values 0.999 | locus YER015W, strain faa2, hits give low values 0.981 | locus YER016W, strain bim1, hits give low values 0.975 | locus YER110C, hits give low values 1.02 | locus YER111C, strain swi4, hits give low values 0.976 | locus YER155C, strain BEM2 (second series), hits give low values 0.971 | locus YER155C, strain BEM2, hits give low values 0.998 | locus YER167W, strain BCK2, hits give low values 1.01 | locus YFR010W, strain ubp6, hits give low values 0.955 | locus YGL078C, strain dbp3, hits give low values 1.02 | locus YGL086W, strain mad1, hits give low values 1.02 | locus YGL167C, strain pmr1, hits give low values 0.96 | locus YGL173C, strain kem1, hits give low values 0.955 | locus YGL227W, strain vid30, hits give low values 0.962 | locus YGL240W, strain doc1, hits give low values 0.963 | locus YGL248W, strain PDE1, hits give low values 1.01 | locus YGL253W, strain hxk2, hits give low values 0.983 | locus YGR078C, strain PAC10, hits give low values 1.02 and 1.01 | locus YGR135W, strain pre9, hits give low values 1.03 | locus YGR229C, strain SMI1, hits give low values 1.01 | locus YGR252W, strain gcn5, hits give low values 1.05 | locus YHR013C, strain ard1, hits give low values 0.968 | locus YHR027C, strain rpn1, hits give low values 0.994 | locus YHR030C, strain SLT2, hits give low values 0.998 and 0.997 | locus YHR079C, strain IRE1 (second series), hits give low values 1.02 | locus YHR079C, strain IRE1, hits give low values 0.998 | locus YHR094C, strain hxt1, hits give low values 1.02 | locus YHR129C, strain ARP1, hits give low values 1 | locus YHR142W, strain chs7, hits give low values 0.964 | locus YHR200W, strain rpn10, hits give low values 1.03 | locus YIL066C, strain RNR3, hits give low values 1.01 | locus YIL073C, strain SPO22, hits give low values 1.08 | locus YIL125W, strain kgd1, hits give low values 1.03 | locus YIR030C, strain dcg1, hits give low values 1.03 | locus YJL092W, strain hpr5, hits give low values 0.974 | locus YJL095W, strain BCK1 (second series), hits give low values 0.971 | locus YJL095W, strain BCK1, hits give low values 1.02 | locus YJL115W, strain asf1, hits give low values 0.969 | locus YJL129C, strain trk1, hits give low values 0.967 | locus YJL134W, strain LCB3, hits give low values 1 | locus YJL154C, strain vps35, hits give low values 0.957 | locus YJL164C, strain tpk1, hits give low values 0.986 | locus YJL166W, strain qcr8, hits give low values 0.979 | locus YJL168C, strain set2, hits give low values 1.03 | locus YJL187C, strain SWE1 (second series), hits give low values 1.01 | locus YJL187C, strain SWE1, hits give low values 0.979 | locus YJR043C, strain POL32, hits give low values 0.994 | locus YJR066W, strain TOR1, hits give low values 0.941
